Test results from PubChem BioAssay (EPA / NIEHS).
Results filed as inconclusive are left out. The source made the active and inactive calls. How the source made its calls, unless noted: active means hit-call score of the fitted dose curve at least 0.9, where 1 is the maximum; inactive means score below 0.9.

Assays:
[1] = biological target: Nuclear respiratory factor 1 (Homo sapiens) (UniProt Q16656); assay: ATG_NRF1_CIS: Attagene CIS-FACTORIAL HepG2 Assay for human Nuclear Respiratory Factor 1 (NRF1) Orphan Gene (AID 2282987); conditions: HepG2 NRF1 cis-element reporter, Attagene multiplex; actives raise or lower the signal
In short: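 Reporter mRNA induction or loss in HepG2 cells after 24 h dosing; cis-regulated reporter constructs report endogenous transcription-factor activity. Quantified by RT-PCR/capillary electrophoresis fluorescence, DMSO-referenced.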

[2] = ATG_NFI_CIS: Attagene CIS-FACTORIAL HepG2 Assay for human Nuclear Factor I (NFI) (AID 2282989); conditions: HepG2 cis-regulatory reporter, NFI response element transcription; actives raise or lower the signal
In short: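 HepG2 cells transiently transfected with cis-element-driven multiplexed reporter transcription units, dosed for 24 h. Reporter mRNA quantified by RT-PCR, fluorescent labelling, HpaI digestion and capillary electrophoresis; bidirectional fit versus DMSO baseline.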

[3] = biological target: Myc proto-oncogene protein (Homo sapiens) (UniProt P01106); assay: ATG_Myc_CIS: Attagene CIS-FACTORIAL HepG2 Assay for human Myelocytomatosis (Myc) Proto-Oncogene Transcription Factor (AID 2282990); conditions: HepG2, Attagene cis-reporter transcription factor activity; actives raise or lower the signal
In short: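 Read-out: fluorescent reporter mRNA fragments resolved by capillary electrophoresis after RT-PCR. Human HepG2 liver cells carried transfected cis-element reporter units and were dosed for 24 h. Gain or loss of signal fitted relative to DMSO baseline.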

[4] = ATG_NF_kB_CIS: Attagene CIS-FACTORIAL HepG2 Assay for human Nuclear Factor Kappa B (NF-kB) (AID 2282991); conditions: HepG2 Attagene cis-factorial NF-kB reporter mRNA; actives raise or lower the signal
In short: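 DMSO served as negative control and baseline for bidirectional curve fitting. Transiently transfected HepG2 cells were dosed for 24 h, then reporter transcripts were measured by RT-PCR with capillary electrophoresis detection.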

[5] = ATG_NRF2_ARE_CIS: Attagene CIS-FACTORIAL HepG2 Assay for human Nuclear Factor Erythroid 2 Related Factor 2 (NFR2) response to Antioxidant Response Elements (ARE) (AID 2282992); conditions: HepG2 Attagene ARE/NRF2 reporter, transcription factor activity; actives raise or lower the signal;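 on AC50: reporter mRNA level measured by RT-PCR and capillary electrophoresis fluorescence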
In short: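 HepG2 cells transiently transfected with multiplexed cis-regulated reporter transcription units measure endogenous transcription factor activity. Reporter mRNA at 24 h is quantified by RT-PCR, fluorescent labelling and capillary electrophoresis, with bidirectional fitting relative to DMSO.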

[6] = ATG_Oct_MLP_CIS: Attagene CIS-FACTORIAL HepG2 Assay for human Octamer-Binding Transcription Factor (Oct) (AID 2282993); conditions: HepG2 Attagene cis-factorial Oct reporter, mRNA; actives raise or lower the signal
In short: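 HepG2 cells transiently transfected with cis-promoter-driven multiplexed reporter transcription units, dosed for 24 h. Reporter mRNA quantified by RT-PCR, fluorescent labelling, HpaI digestion and capillary electrophoresis; bidirectional fits versus DMSO baseline.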

[7] = biological target: Cellular tumor antigen p53 (Homo sapiens) (UniProt P04637); assay: ATG_p53_CIS: Attagene CIS-FACTORIAL HepG2 Assay for human p53 Transcription Factor (AID 2282994); conditions: HepG2 p53 cis-element reporter, Attagene mRNA; actives raise or lower the signal
In short: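 HepG2 cells transiently transfected with multiplexed cis-regulated reporter transcription units read endogenous TF activity. After 24 h compound exposure, reporter mRNA was quantified by RT-PCR, fluorescent labelling, HpaI digestion and capillary electrophoresis; bidirectional fits versus DMSO baseline.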

[8] = BSK_3C_TissueFactor: BioMAP Diversity Plus: 3C Assay for Tissue Factor Biomarker Activity (AID 2282997); conditions: BioMAP 3C HUVEC, tissue factor biomarker readout; actives raise or lower the signal
In short: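 Human vascular primary cells (umbilical vein endothelium) received test chemical; Tissue Factor was determined by ELISA at 24 h, and both gain and loss of signal versus DMSO were fitted.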

[9] = BSK_3C_uPAR: BioMAP Diversity Plus: 3C Assay for Urokinase-type plasminogen activator receptor (uPAR) Biomarker Activity (AID 2282998); conditions: BioMAP 3C HUVEC, uPAR biomarker ELISA; actives raise or lower the signal
In short: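 Human umbilical vein endothelial primary cells were exposed to test chemical for 24 h. Cell-surface uPAR was then quantified by ELISA, and responses were fitted bidirectionally against DMSO as negative control and baseline.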

[10] = BSK_3C_VCAM1: BioMAP Diversity Plus: 3C Assay for Vascular cell adhesion molecule 1 (VCAM1) Biomarker Activity (AID 2282999); conditions: BioMAP 3C HUVEC, VCAM1 ELISA, cytokine-stimulated; actives raise or lower the signal
In short: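 Human umbilical vein endothelial cells (3C system), biomarker read by ELISA 24 h after dosing; bidirectional fit against DMSO baseline. Cytotoxicity tracked by SRB total-protein staining in parallel cultures at biomarker time.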

[11] = BSK_4H_Eotaxin3: BioMAP Diversity Plus: 4H Assay for Eotaxin 3 Biomarker Activity (AID 2283000); conditions: primary human endothelial cells (HUVEC); actives raise or lower the signal;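 further: CCL26 protein level quantified by ELISA in parallel with SRB cytotoxicity check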
In short: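 Readout is Eotaxin-3 (CCL26) level by ELISA in primary human umbilical vein endothelial cells harvested 24 h after chemical exposure; activity fitted in both directions against DMSO control.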

[12] = biological target: human Peroxisome Proliferator-activated Receptor alpha (PPARa), PPARA (gene 5465) (UniProt Q07869); assay: ATG_PPARa_TRANS: Attagene TRANS-FACTORIAL HepG2 Assay for human Peroxisome Proliferator-activated Receptor alpha (PPARa) (AID 2283001; active means hit-call score of the fitted dose curve at least 0.9, where 1 is the maximum)
In short: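 HepG2 cells transiently transfected with multiplexed GAL4-UAS reporters driven by exogenous chimeric NR-Gal4 proteins; reporter mRNA measured after 24 h dosing. Read-out by RT-PCR, 6-FAM labelling, HpaI digestion and capillary electrophoresis; gain of signal versus DMSO.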

[13] = read-out: Intercellular Adhesion Molecule 1 (ICAM1), ICAM1 (gene 3383); assay: BSK_3C_ICAM1: BioMAP Diversity Plus: 3C Assay for Intercellular Adhesion Molecule 1 (ICAM1) Biomarker Activity (AID 2283003); conditions: primary human endothelial cells (HUVEC); actives raise or lower the signal
In short: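 ICAM-1 levels measured by ELISA after HUVEC cultures in the 3C system had been dosed for 24 h. Gain or loss of signal relative to DMSO was fitted in both directions.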

[14] = BSK_3C_Proliferation: Cell Proliferation Assessment in the BioMAP Diversity Plus: 3C Assay (AID 2283006); conditions: primary human endothelial cells (HUVEC);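 on AC50: potency may reflect either rise or fall in cell number versus DMSO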
In short: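 Read-out is total protein by SRB absorbance at 560 nm, taken as a proxy for relative cell number. Primary human umbilical vein endothelium cultured below confluence was dosed for 48 h, TCA-fixed and SRB-stained; curves were fitted bidirectionally versus DMSO.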

[15] = biological target: Nuclear receptor subfamily 1 group I member 2 (Homo sapiens) (UniProt O75469); assay: ATG_PXR_TRANS: Attagene TRANS-FACTORIAL HepG2 Assay for human Pregnane X Receptor (PXR) (AID 2283008; active means hit-call score of the fitted dose curve at least 0.9, where 1 is the maximum)
In short: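 HepG2 cells transiently transfected with multiple reporter units, here a PXR-GAL4 chimera driving a GAL4-UAS reporter; 24 h compound exposure. Reporter mRNA measured by RT-PCR, FAM labelling and capillary electrophoresis; gain of signal fitted against DMSO baseline.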

[16] = biological target: human Retinoic Acid Receptor gamma (RARg), RARG (gene 5916) (UniProt P13631); assay: ATG_RARg_TRANS: Attagene TRANS-FACTORIAL HepG2 Assay for human Retinoic Acid Receptor gamma (RARg) (AID 2283009; active means hit-call score of the fitted dose curve at least 0.9, where 1 is the maximum)
In short: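 Transient transfection of HepG2 with multi-reporter constructs, then 24 h chemical treatment. Total RNA isolated, reverse-transcribed, PCR-amplified, fluorescently labelled and resolved by capillary electrophoresis; activity scored as mRNA induction versus DMSO.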

[17] = biological target: human Peroxisome Proliferator-activated Receptor delta (PPARd), PPARD (gene 5467) (UniProt Q03181); assay: ATG_PPARd_TRANS: Attagene TRANS-FACTORIAL HepG2 Assay for human Peroxisome Proliferator-activated Receptor delta (PPARd) (AID 2283002; active means hit-call score of the fitted dose curve at least 0.9, where 1 is the maximum)
In short: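 Read-out: reporter mRNA induction, quantified by fluorescent RT-PCR products resolved by capillary electrophoresis. Human HepG2 liver cells carried transiently transfected Gal4-UAS reporter constructs with chimeric NR-Gal4 fusions. Cells were dosed for 24 h; DMSO served as baseline.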

[18] = biological target: Peroxisome proliferator-activated receptor gamma (Homo sapiens) (UniProt P37231); assay: ATG_PPARg_TRANS: Attagene TRANS-FACTORIAL HepG2 Assay for human Peroxisome Proliferator-activated Receptor-gamma (PPARg) (AID 2283007; active means hit-call score of the fitted dose curve at least 0.9, where 1 is the maximum)
In short: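 Chimeric NR-Gal4 transactivation is measured in transiently transfected HepG2 cells by reporter mRNA induction at 24 h. Detection uses RT-PCR with fluorescent labelling and capillary electrophoresis; DMSO defines baseline.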

[19] = biological target: human Retinoic Acid Receptor beta (RARb), RARB (gene 5915) (UniProt P10826); assay: ATG_RARb_TRANS: Attagene TRANS-FACTORIAL HepG2 Assay for human Retinoic Acid Receptor beta (AID 2283004; active means hit-call score of the fitted dose curve at least 0.9, where 1 is the maximum)
In short: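 Readout is reporter mRNA induction: RNA reverse-transcribed, PCR-amplified, FAM-labelled, HpaI-cut and resolved by capillary electrophoresis. Transiently transfected HepG2 cells carrying exogenous NR–Gal4 chimeras were dosed for 24 h; activity fitted upward relative to DMSO.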

[20] = biological target: Retinoic acid receptor alpha (Homo sapiens) (UniProt P10276); assay: ATG_RARa_TRANS: Attagene TRANS-FACTORIAL HepG2 Assay for human Retinoic Acid Receptor alpha (RARa) (AID 2283005; active means hit-call score of the fitted dose curve at least 0.9, where 1 is the maximum)
In short: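 HepG2 transiently transfected with multiplex GAL4-UAS reporter units including a human RARa–GAL4 chimera; 24 h compound exposure. Reporter mRNA quantified by RT-PCR, 6-FAM labeling and capillary electrophoresis; gain of signal versus DMSO.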

Measured: AC50

Nuclear respiratory factor 1 (Homo sapiens), sequence (Q16656 whole entry, looked up): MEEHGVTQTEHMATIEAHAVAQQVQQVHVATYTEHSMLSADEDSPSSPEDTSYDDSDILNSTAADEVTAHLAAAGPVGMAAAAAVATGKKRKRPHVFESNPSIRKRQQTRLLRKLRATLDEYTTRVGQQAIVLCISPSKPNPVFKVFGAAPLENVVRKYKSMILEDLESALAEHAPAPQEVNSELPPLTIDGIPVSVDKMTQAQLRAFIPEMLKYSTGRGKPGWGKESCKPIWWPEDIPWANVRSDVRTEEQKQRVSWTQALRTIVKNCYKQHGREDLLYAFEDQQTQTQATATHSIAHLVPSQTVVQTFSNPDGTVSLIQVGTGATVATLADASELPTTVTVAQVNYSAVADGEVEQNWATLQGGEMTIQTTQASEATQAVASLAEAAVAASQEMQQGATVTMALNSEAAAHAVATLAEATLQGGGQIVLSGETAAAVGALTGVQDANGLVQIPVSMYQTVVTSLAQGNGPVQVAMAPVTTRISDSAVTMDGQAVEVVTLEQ
Peroxisome proliferator-activated receptor gamma (Homo sapiens), sequence (P37231 whole entry, looked up, the tested form may be a part): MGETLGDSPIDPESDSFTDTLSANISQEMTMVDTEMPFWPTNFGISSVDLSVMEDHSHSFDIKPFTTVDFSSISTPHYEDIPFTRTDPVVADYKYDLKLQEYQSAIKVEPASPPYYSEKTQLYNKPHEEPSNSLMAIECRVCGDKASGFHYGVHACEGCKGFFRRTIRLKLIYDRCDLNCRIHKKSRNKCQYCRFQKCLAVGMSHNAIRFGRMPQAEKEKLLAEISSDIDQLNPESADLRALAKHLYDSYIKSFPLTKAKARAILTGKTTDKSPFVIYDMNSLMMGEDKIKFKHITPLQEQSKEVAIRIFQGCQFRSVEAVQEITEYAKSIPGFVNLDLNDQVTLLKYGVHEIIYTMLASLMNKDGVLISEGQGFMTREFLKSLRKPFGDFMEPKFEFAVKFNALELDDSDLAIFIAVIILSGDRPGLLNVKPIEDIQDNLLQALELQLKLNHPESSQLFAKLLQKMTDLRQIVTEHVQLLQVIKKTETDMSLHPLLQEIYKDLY
human Retinoic Acid Receptor gamma (RARg), RARG (gene 5916), sequence (P13631 whole entry, looked up): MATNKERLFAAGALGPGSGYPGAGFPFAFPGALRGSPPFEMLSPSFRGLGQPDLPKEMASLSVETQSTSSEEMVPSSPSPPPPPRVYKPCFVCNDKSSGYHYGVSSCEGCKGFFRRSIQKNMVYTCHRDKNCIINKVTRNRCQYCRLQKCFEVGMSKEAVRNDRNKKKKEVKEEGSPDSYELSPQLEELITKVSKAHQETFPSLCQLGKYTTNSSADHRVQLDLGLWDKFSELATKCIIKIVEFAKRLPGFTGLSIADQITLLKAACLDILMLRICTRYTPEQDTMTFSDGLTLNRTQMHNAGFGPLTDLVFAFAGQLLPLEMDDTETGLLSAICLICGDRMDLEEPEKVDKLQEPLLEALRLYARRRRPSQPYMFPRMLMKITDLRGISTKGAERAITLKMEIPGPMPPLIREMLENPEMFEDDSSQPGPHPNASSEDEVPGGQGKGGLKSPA
human Peroxisome Proliferator-activated Receptor delta (PPARd), PPARD (gene 5467), sequence (Q03181 whole entry, looked up, the tested form may be a part): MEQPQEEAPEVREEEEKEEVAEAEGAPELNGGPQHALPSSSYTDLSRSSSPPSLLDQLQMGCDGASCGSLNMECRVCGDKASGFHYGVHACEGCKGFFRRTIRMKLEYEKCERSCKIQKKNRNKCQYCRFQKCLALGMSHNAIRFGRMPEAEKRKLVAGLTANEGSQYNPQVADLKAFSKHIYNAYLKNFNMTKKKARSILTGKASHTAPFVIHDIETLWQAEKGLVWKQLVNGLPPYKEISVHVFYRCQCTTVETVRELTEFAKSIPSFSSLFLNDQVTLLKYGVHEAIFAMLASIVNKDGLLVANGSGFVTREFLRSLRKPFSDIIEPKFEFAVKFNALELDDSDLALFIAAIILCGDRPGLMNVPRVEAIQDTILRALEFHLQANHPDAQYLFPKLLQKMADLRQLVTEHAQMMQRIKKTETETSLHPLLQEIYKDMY
Myc proto-oncogene protein (Homo sapiens), sequence (P01106 whole entry, looked up, the tested form may be a part): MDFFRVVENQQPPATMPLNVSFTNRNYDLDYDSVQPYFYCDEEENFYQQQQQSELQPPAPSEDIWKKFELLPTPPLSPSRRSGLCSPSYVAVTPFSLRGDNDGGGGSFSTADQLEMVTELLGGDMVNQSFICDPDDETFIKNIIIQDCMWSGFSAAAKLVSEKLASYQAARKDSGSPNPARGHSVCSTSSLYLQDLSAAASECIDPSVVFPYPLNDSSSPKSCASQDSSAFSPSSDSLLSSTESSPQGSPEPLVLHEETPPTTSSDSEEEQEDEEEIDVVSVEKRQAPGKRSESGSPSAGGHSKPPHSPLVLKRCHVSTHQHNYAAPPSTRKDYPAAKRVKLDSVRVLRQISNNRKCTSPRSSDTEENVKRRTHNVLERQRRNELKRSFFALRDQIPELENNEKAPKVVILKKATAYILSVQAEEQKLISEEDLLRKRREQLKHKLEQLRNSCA
Cellular tumor antigen p53 (Homo sapiens), sequence (P04637 whole entry, looked up): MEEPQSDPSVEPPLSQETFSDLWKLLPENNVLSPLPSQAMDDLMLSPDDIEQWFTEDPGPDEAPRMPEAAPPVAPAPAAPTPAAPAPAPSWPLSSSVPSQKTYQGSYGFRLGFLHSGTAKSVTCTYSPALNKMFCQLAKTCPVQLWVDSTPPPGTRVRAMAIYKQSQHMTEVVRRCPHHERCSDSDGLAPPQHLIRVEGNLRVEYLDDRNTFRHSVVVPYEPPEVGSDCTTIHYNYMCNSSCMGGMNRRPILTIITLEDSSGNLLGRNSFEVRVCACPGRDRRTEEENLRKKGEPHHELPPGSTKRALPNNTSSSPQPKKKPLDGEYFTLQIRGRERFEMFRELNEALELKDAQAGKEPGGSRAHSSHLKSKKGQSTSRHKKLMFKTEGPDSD
human Peroxisome Proliferator-activated Receptor alpha (PPARa), PPARA (gene 5465), sequence (Q07869 whole entry, looked up, the tested form may be a part): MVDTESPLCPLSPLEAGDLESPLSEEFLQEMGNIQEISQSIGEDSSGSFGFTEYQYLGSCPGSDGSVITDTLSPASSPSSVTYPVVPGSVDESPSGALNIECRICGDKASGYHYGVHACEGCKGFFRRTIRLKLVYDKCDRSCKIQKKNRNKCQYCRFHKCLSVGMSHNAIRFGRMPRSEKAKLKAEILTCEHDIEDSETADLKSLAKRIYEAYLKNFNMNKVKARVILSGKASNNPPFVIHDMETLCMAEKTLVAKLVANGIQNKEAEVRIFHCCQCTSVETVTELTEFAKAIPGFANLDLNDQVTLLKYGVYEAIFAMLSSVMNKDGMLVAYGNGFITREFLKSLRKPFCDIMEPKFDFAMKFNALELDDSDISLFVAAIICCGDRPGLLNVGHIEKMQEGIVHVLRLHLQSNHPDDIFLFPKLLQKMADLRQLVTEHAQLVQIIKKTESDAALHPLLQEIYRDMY
Nuclear receptor subfamily 1 group I member 2 (Homo sapiens), sequence (O75469 whole entry, looked up, the tested form may be a part): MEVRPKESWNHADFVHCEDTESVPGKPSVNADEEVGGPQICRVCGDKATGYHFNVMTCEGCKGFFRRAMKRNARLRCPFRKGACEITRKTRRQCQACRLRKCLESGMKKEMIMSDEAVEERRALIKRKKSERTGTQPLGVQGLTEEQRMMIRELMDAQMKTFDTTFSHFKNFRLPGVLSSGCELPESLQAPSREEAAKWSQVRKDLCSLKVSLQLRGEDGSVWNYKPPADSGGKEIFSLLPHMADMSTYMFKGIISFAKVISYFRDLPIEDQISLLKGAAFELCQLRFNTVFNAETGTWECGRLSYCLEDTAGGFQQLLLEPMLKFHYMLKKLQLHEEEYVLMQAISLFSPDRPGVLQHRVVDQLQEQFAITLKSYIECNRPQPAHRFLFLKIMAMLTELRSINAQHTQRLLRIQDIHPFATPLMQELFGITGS
Retinoic acid receptor alpha (Homo sapiens), sequence (P10276 whole entry, looked up, the tested form may be a part): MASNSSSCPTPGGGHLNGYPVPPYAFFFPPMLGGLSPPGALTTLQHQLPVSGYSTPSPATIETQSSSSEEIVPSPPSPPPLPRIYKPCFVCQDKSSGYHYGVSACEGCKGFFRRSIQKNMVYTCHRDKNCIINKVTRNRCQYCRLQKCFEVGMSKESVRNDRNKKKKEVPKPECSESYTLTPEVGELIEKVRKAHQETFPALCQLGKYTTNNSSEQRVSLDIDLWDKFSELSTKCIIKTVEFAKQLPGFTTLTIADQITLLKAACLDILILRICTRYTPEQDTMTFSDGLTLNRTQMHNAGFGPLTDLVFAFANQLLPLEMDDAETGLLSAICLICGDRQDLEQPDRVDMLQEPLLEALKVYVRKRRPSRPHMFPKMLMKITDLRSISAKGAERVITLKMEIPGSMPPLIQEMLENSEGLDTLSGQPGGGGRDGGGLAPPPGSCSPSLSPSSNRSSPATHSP
human Retinoic Acid Receptor beta (RARb), RARB (gene 5915), sequence (P10826 whole entry, looked up, the tested form may be a part): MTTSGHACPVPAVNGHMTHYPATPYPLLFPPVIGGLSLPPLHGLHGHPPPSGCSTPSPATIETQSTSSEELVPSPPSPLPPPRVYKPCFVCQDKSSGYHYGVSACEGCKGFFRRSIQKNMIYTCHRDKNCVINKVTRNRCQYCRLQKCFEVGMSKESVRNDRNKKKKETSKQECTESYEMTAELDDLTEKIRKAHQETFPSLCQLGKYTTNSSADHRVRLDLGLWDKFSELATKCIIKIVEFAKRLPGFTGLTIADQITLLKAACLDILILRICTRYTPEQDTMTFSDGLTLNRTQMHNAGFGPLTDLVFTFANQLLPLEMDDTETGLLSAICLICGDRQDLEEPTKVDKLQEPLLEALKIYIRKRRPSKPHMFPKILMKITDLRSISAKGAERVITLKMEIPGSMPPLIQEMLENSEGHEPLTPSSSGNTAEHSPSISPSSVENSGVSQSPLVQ

O=C(Cl)c1c(Cl)c(Cl)c(C(=O)Cl)c(Cl)c1Cl
inactive: [1] | [2] | [3] | [4] | [5] | [6] | [7] | [8] | [9] | [10] | [11] | [12] | [13] | [14] | [15] | [16]

C=CC(=O)OCCCCCCCC(C)C
active: [5] 58 µM | [6] 121 µM | [8] 20 µM | [10] 13 µM | [14] 9.67 µM
inactive: [1] | [2] | [3] | [4] | [7] | [9] | [11] | [17] | [15]

CCCCCCCCCC(C)=O
inactive: [1] | [2] | [3] | [4] | [5] | [6] | [7] | [17] | [18] | [15]

CC(C)(C)NC(=O)[C@H]1CC[C@H]2[C@@H]3CC[C@H]4NC(=O)C=C[C@]4(C)[C@H]3CC[C@]12C
active: [5] 100 µM | [7] 38.7 µM | [15] 19.8 µM
inactive: [1] | [2] | [3] | [4] | [6] | [17]

CCOC(=O)c1ccccc1C
inactive: [1] | [2] | [3] | [4] | [5] | [6] | [7] | [12] | [19] | [20] | [15]

C/C=C/C=C/CCCCCCCO
active: [5] 45.6 µM | [17] 27.2 µM | [18] 2.64 µM
inactive: [1] | [2] | [3] | [4] | [6] | [7] | [12] | [15]

CCOC(=O)c1ccc(C)cc1
inactive: [1] | [2] | [3] | [4] | [5] | [6] | [7] | [12] | [17] | [16]

c1ccc(-c2nc3ccccc3[nH]2)cc1
inactive: [1] | [2] | [4] | [5] | [6] | [7] | [17] | [18]
active: [3] 26.1 µM | [15] 23.4 µM

CCC(C)c1ccccc1 (stereo unspecified)
inactive: [1] | [2] | [3] | [4] | [5] | [6] | [7] | [12] | [17] | [18] | [15] | [16]

CC(=O)OC1CCCCC1C(C)(C)C (stereo unspecified)
inactive: [1] | [2] | [3] | [4] | [5] | [6] | [7] | [17] | [19] | [20] | [18] | [15] | [16]
